In PubChem BioAssay AID687001 (Broad Institute, 2013):
Measured potencies and affinities stand elsewhere. Unmarked numbers belong to inactive results.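 The calls were made as follows: active = signal-lowering compounds whose fitted half-maximal concentration is at or below twice the top tested dose in every run; inconclusive = runs disagree, flat 30 to 70% inhibition, or poor curve fit; inactive = the rest.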

What follows are molecules tested against Protein S100-A4 (Homo sapiens) (UniProt P26447) (assay: human S100A4 peptide interaction inhibition curves – biochemical, fluorescence polarization, cherry-picked hits, dose response (AID 687001;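 also: 0% = DMSO neutral control wells and -100% = TFP positive control wells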)). Details: FP, S100A4/TAMRA-myosin IIA peptide binding; series mostly up to 11 µM; activity change, negative = inhibition: at the top concentration.
Sequence of Protein S100-A4 (Homo sapiens) (P26447 whole entry, looked up): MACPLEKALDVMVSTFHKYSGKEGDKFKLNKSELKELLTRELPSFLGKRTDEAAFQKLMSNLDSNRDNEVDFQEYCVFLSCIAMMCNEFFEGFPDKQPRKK

SMILES	activity change, negative = inhibition
CCC(=O)N1C[C@H](O)COC[C@H]2O[C@H](CC(=O)NCc3cc(F)cc(F)c3)CC[C@@H]21	16.2%
C=C1CCN([C@@H](Cc2ccccc2)C(=O)NC2CCN(Cc3ccccc3)CC2)S(=O)(=O)c2ccccc21	-0.361%
O=C(COC(=O)Cc1ccc(Cl)c(Cl)c1)Nc1ccc2[nH]c(=O)[nH]c2c1	1.28%
O=S(=O)(c1ccc(F)cc1)N1C[C@H]2[C@@H](c3ccccc31)[C@H](CO)N2Cc1ccccc1Cl	19.3%
CCCN(CCC)Cc1cc(=O)oc2cc(C)c(C)cc12	-1.88%
O=C(CSc1ccc(Cl)cc1)NC1CC1	-3.42%
CC(=O)Cc1cc2cc([N+](=O)[O-])ccc2oc1=O	-1.55%
CC(C)NC(=O)N(C)C[C@@H]1Oc2ccc(NS(=O)(=O)c3ccccc3)cc2C(=O)N([C@H](C)CO)C[C@@H]1C	7.22%
Cc1ccc(CN2C(=O)CSCC2(C)C(=O)Nc2c(C)cccc2C)cc1 (stereo not given)	2.37%
Cc1cccc2sc(NC(=O)C3CCN(C(=O)c4ccco4)CC3)nc12	-2.59%
COc1ccc(NC(=O)N(C)C[C@H]2OCCCC[C@@H](C)Oc3ccc(NC(=O)NC4CCCCC4)cc3C(=O)N([C@H](C)CO)C[C@@H]2C)cc1	9.67% [at 10 µM]
COc1ccc(-c2cc(C(=O)NC3CC3)c3ccccc3n2)cc1	1.48%
CCCCCCCCNC(CO)(CO)CO	-3.47%
C[C@@H]1CN([C@@H](C)CO)C(=O)Cc2cc(NC(=O)CCN3CCOCC3)ccc2O[C@@H]1CN(C)C	0.267%
O=C1[C@H]2[C@@H](c3ccc(F)cc3)N3C(=O)N(c4cccc(Br)c4)C(=O)[C@@]3(Cc3ccccc3)[C@H]2C(=O)N1C1CCCCC1	-1.44%
